T cruzi growth-1: blocks T. cruzi growth in NIH3T3 culture; T. cruzi beta-gal in NIH3T3, GalScreen luminescence, 90 h; inhibition, % at 8.34 µM; actives 5.9% (n = 77,000); AID 624255;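 active = mean inhibition above about 93%, with at least 55% of replicates each passing it, limit read from the data, passing the limit was not always enough; inconclusive = only one of those two conditions holds; inactive = neither condition holds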
C diff HTS: inhibitors of Clostridium difficile growth; Clostridium difficile clinical isolate growth, OD600, 24 h; stronger effect = lower value; growth activity, negative = inhibition, % at 16 µg/mL (by protocol); actives 0.25% (n = 86,000); AID 1259249;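 active = mean growth activity at or below -80% and every replicate also at or below -80%; inconclusive = mean at or below -80% but some replicate above -80%; inactive = mean growth activity above -80%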
Pf Dd2 growth: blocks growth of Plasmodium falciparum Dd2 parasites. P. falciparum Dd2 growth, SYBR Green, 72 h; stronger effect = lower value. activity change, % at 10 µM. actives 2.3% (n = 94,000). AID 1159554; in the data active = activity change below about -80%; inconclusive = no clear call, values can overlap the other calls
T cruzi growth-2: inhibitors of T. cruzi proliferation; shares compounds with T cruzi growth-1; T. cruzi beta-gal in NIH3T3, GalScreen luminescence, 90 h; inhibition, % at 8.35 µM; actives 72% (n = 5,600);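 active = mean replicate inhibition above about 95% and at least 55% of replicates individually reaching it, limit read from the data; inconclusive = only one of the two criteria is met; inactive = neither criterion is met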
T cruzi growth-3: inhibitors of T. cruzi proliferation | shares compounds with T cruzi growth-1 | T. cruzi beta-gal in NIH3T3, GalScreen luminescence, 90 h | inhibition, % at 2.09 µM | actives 21% (n = 5,600);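 active = mean inhibition above about 95%, with at least 55% of replicates also reaching it, limit read from the data; inconclusive = meets just one of the two conditions; inactive = meets neither condition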
NIH3T3 tox: kills mouse NIH/3T3 fibroblasts. cytotoxicity (signal decrease), % at 8.35 µM. AID 651742. shares compounds with T cruzi growth-1. NIH/3T3 viability, CellTiter-Glo ATP luminescence, 90 h. actives 14% (n = 5,600);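 active = mean signal decrease across replicates above about 35% based on untreated-well scatter, with enough replicates individually passing, limit read from the data; inconclusive = no rule stated though some were filed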
NIH3T3 tox 2: NIH/3T3 (mouse) viability loss; actives 56% (n = 5,600); NIH/3T3 viability, CellTiter-Glo ATP luminescence, 90 h; inhibition, % at 24.9 µM; shares compounds with T cruzi growth-1; AID 651744;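 active = mean loss of cell viability signal at or above a set limit, and enough replicates individually reaching it; inconclusive = meets only the mean limit or only the replicate share; inactive = meets neither condition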
Large screens that a line does not name were inactive (follow-up assays come after a bar, where shown). Only some compounds are listed: those with a hit (about 6.8% of all), similar ones and a draw of the others.

CN1c2ccc(-c3cccc(C#N)c3)cc2[C@H]2[C@H](CCN2S(=O)(=O)c2ccc(F)cc2)[C@@H]1CO	T cruzi growth-1 96 | T cruzi growth-2 102 | T cruzi growth-3 inactive | NIH3T3 tox inactive | NIH3T3 tox 2 inactive
C[C@@H](NC(=O)[C@H]1[C@H](CO)[C@H]2Cn3c(cccc3=O)[C@@H]1N2C(=O)C1CC1)c1ccccc1	T cruzi growth-1 103.0 | T cruzi growth-2 inactive | T cruzi growth-3 inactive | NIH3T3 tox inactive | NIH3T3 tox 2 inactive
Cc1noc(C)c1S(=O)(=O)Nc1ccc2c(c1)C(=O)N([C@H](C)CO)C[C@@H](C)[C@H](CN(C)CC1CCCCC1)OCCCC[C@@H](C)O2	none
CCC(=O)NC[C@H]1[C@@H](c2ccc(-c3ccccc3)cc2)[C@H](CO)N1C(=O)C1CC1	T cruzi growth-1 98.0 | T cruzi growth-2 inactive | T cruzi growth-3 inactive | NIH3T3 tox inactive | NIH3T3 tox 2 inactive
CO[C@@H]1CN(C)C(=O)c2cc(NC(=O)c3ccccc3F)ccc2OC[C@@H](C)N(C(=O)c2ccccc2F)C[C@H]1C	T cruzi growth-1 inconclusive (no result: C diff HTS) | T cruzi growth-2 inactive | T cruzi growth-3 inactive | NIH3T3 tox inactive | NIH3T3 tox 2 inactive
O=C(C[C@@H]1CC[C@@H](NS(=O)(=O)c2ccccc2)[C@@H](CO)O1)NCc1ccncn1	none
CCCN(C)C[C@H]1OCCCC[C@@H](C)Oc2ccc(NC(=O)C3CCCCC3)cc2C(=O)N([C@@H](C)CO)C[C@H]1C	T cruzi growth-1 102, Pf Dd2 growth -81 | T cruzi growth-2 104 | T cruzi growth-3 inactive | NIH3T3 tox inactive | NIH3T3 tox 2 inactive
Cc1ccccc1S(=O)(=O)NCC[C@H]1CC[C@H](NC(=O)C2CCOCC2)[C@H](CO)O1	none (no result: C diff HTS)
Cc1noc(C)c1NC(=O)Nc1ccc2c(c1)C(=O)N([C@@H](C)CO)C[C@@H](C)[C@@H](CN(C)S(C)(=O)=O)O2	none (no result: C diff HTS)
C[C@H]1CN([C@@H](C)CO)S(=O)(=O)c2ccc(C#Cc3ccncc3)cc2O[C@H]1CN(C)S(=O)(=O)c1ccc(F)cc1	T cruzi growth-1 118, Pf Dd2 growth -89 | T cruzi growth-2 102 | T cruzi growth-3 inactive | NIH3T3 tox inconclusive | NIH3T3 tox 2 inactive
O=C(C1CCC1)N1CC2(C1)[C@@H](c1ccccc1)[C@@H](CO)N2CC1CCCC1	none (no result: T cruzi growth-1)
CN1c2ccc(Br)cc2[C@H]2[C@H](CCN2C(=O)Nc2cc(F)ccc2F)[C@H]1CO	T cruzi growth-1 inconclusive | T cruzi growth-2 104.5 | T cruzi growth-3 inactive | NIH3T3 tox inactive | NIH3T3 tox 2 44.2
CC(C)C(=O)Nc1ccc2c(c1)C(=O)N(C)[C@H]1CC[C@@H](CC(=O)Nc3ccccc3)O[C@H]1CO2	none
COc1ccc(S(=O)(=O)N[C@@H]2C=C[C@@H](CC(=O)N3CCC(Cc4ccccc4)CC3)O[C@H]2CO)cc1	T cruzi growth-1 inconclusive | T cruzi growth-2 inactive | T cruzi growth-3 inactive | NIH3T3 tox inactive | NIH3T3 tox 2 31.7
COCC#Cc1cnc2c(c1)C(=O)N([C@H](C)CO)C[C@H](C)[C@H](CN(C)C(=O)c1cccnc1)O2	none
CN1C(=O)c2cc(NS(=O)(=O)c3cccc(F)c3)ccc2OC[C@@H]2O[C@@H](CC(=O)O)CC[C@@H]21	none
CCc1csc(N2[C@H](CO)[C@@H](c3ccc(C4=CCCC4)cc3)[C@@H]2C#N)n1	none
CO[C@H]1CN(C)C(=O)c2ccc(NC(C)=O)cc2OC[C@H](C)N(CCc2ccccc2)C[C@@H]1C	none (no result: T cruzi growth-1)
O=C(c1ccc(F)cc1)N1CCCCN2[C@H](CO)[C@@H](c3ccc(-c4ccc(F)cc4)cc3)[C@H]2C1	T cruzi growth-1 111.0 | T cruzi growth-2 104.1 | T cruzi growth-3 inactive | NIH3T3 tox 36.9 | NIH3T3 tox 2 103.2
CO[C@@H]1CN(C)C(=O)c2ccc(NC(=O)NC(C)C)cc2OC[C@@H](C)N(CC2CC2)C[C@H]1C	none (no result: C diff HTS)

Screening data deposited in PubChem by Broad Institute.
